Consider 35 molecules from PubChem BioAssay (Tox21).

Inconclusive results are not listed. A call without a number means that no potency is given here. Unmarked numbers belong to inactive results. Calls of active or inactive are those of the source. Calls follow the shape of the dose curve; as a rule, active = well fitted curve in the direction sought with a large enough effect in the repeat runs; inconclusive = weak or mixed curves; inactive = no such curve, though single readings can be large; an effect the other way counts as inactive or inconclusive.
Also: nearly all actives have a fitted effect of over 50% in size.
Potency is read from the fitted curve at half-maximal effect.

Sequence of Voltage-gated inwardly rectifying potassium channel KCNH2 (Homo sapiens) (Q12809 whole entry, looked up): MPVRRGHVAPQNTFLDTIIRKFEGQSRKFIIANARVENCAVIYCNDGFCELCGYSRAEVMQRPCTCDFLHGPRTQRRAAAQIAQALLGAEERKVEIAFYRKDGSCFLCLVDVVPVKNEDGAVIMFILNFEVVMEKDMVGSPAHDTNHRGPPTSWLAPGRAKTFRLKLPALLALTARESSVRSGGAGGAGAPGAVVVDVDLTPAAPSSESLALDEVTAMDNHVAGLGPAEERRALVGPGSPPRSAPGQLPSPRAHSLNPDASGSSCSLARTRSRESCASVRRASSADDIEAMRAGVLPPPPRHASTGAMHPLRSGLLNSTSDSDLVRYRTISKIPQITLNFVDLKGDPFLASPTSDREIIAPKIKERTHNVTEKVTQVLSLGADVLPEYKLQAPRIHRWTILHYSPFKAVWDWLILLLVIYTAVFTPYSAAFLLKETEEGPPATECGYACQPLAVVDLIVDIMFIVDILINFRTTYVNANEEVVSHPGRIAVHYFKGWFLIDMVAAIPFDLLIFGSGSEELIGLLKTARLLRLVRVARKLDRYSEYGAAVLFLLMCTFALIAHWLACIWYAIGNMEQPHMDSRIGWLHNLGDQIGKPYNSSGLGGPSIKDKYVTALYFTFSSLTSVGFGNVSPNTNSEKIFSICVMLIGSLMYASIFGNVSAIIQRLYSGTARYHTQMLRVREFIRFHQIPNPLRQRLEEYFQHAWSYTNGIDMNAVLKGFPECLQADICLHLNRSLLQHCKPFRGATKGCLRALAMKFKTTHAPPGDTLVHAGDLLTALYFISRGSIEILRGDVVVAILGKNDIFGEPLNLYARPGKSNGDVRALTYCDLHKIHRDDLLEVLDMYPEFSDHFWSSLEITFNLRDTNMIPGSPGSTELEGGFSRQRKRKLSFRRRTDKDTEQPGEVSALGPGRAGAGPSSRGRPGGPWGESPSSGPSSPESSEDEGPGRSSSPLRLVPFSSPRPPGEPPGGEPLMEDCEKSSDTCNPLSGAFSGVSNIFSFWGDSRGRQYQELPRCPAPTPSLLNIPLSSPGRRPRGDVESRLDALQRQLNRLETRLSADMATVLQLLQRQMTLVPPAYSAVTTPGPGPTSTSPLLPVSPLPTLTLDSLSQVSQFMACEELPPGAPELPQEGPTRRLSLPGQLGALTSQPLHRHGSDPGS

One assay deals with Voltage-gated inwardly rectifying potassium channel KCNH2 (Homo sapiens) (UniProt Q12809). Kind of assay: Human Ether-a-go-go-Related Gene (hERG) channel small molecule antagonists: fluorescence cell-based qHTS assay (AID 1671200). Particulars: hERG-U2OS cells, FluxOR thallium flux fluorescence; series mostly up to 76.8 µM. The method, boiled down:
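Thallium flux as potassium surrogate: FluxOR II dye loaded 1 h at room temperature into hERG-expressing U2OS cells, then stimulus buffer added after 10 min. Kinetic 480 nm excitation/540 nm emission read, 2 min.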
On the technique in general: Block of hERG is tested as a sign of cardiac risk.
For the molecule `CCCOCCC`, the Potency entry is “inactive”. In the case of `CCCCOc1cc(C(=O)NCCN(CC)CC)c2ccccc2n1`, the Potency was 5.35 µM (active). Consider `CC(C)C(=O)OCC(C)(C)C(O)C(C)C` (stereo not given), for which the Potency result was “inactive”. Still for that read-out and setting: in the case of `CCN(CC)CCNC(=O)COc1ccc(Cl)cc1` it was 13.4 µM (active). Turning to `CCOc1ccc(NC(N)=O)cc1`, the Potency result was “inactive”. Turning to `COC(=O)/C=C(/C)N`, the Potency entry was “inactive”.

With `CC(=O)OC1C2(C)CCC(C2)C1(C)C` (stereo not given), the Potency entry is “inactive”. Take `CCc1nnc(NS(=O)(=O)c2ccc(N)cc2)s1`: the Potency result was “inactive”.

As for `CCN1CC(CCN2CCOCC2)C(c2ccccc2)(c2ccccc2)C1=O` (stereo not given), the Potency entry was “inactive”. With `NC(=O)Cc1cccc(C(=O)c2ccccc2)c1N`, the Potency result was “inactive”. On to `CN1CCN(N)CC1`, for which the Potency entry is “inactive”. On the same count and under the same terms, in the case of `O=C1CCCCCCCCCCC(=O)OCCO1` it was “inactive”; in that of `CCCCC1CCC(=O)O1` (stereo not given), “inactive”.

For `CCCNC(C)C(=O)Nc1c(C)csc1C(=O)OC` (stereo not given), the Potency result was “inactive”.

Regarding `Nc1cccc(S(=O)(=O)O)c1`, the Potency entry is “inactive”.

`O=c1oc2c(O)c(O)cc3c(=O)oc4c(O)c(O)cc1c4c23`: the activity change, negative = inhibition is 6.87% [at 15.8 µM].

Take `CC/C=C\CCOC(=O)C(C)C`: the Potency result is “inactive”. The same measure, in the same setting: in the case of `CCCCCCCCc1ccc(S(=O)(=O)O)cc1` it was “inactive”; in that of `CC(C)C(=O)OC/C=C/c1ccccc1`, “inactive”; in that of `CCCCCCCCCC/C=C/C#N`, “inactive”. Still for that read-out and setting: the result for `Oc1ccccc1F` reads “inactive”. Turning to `Cc1onc(-c2ccccc2)c1C(=O)Cl`, the Potency entry is “inactive”. As for `CN1C(=O)CC(c2ccccc2)C1=O` (stereo not given), the Potency entry was “inactive”.

On to `OC[C@H]1O[C@@H](O[C@H]2[C@H](O)[C@@H](O)[C@H](O)O[C@@H]2CO)[C@H](O)[C@@H](O)[C@H]1O`, for which the Potency result is “inactive”. On to `Cc1ccc(C=O)s1`, for which the Potency entry is “inactive”. The same measure, in the same setting: the result for `CC(C)O` reads “inactive”; that for `CCC/C=C/CO`, “inactive”.

The target of another assay is Cytochrome P450 3A4 (Homo sapiens) (UniProt P08684). Kind of assay: Cytochrome P450 Family 3 Subfamily A Member 4 (CYP3A4) small molecule antagonists: luciferase reporter qHTS assay (AID 1671201). The following applies: P450-Glo CYP3A4 enzyme, luciferin luminescence, 1 h; series mostly up to 115 µM. The method, boiled down: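 Recombinant human CYP3A4 converts a proluciferin substrate to luciferin over 1 h at room temperature after NADPH regeneration solution is added (compound preincubated 10 min); detection reagent stops reaction, luminescence read 20 min later as relative units.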
Sequence of Cytochrome P450 3A4 (Homo sapiens) (P08684 whole entry, looked up): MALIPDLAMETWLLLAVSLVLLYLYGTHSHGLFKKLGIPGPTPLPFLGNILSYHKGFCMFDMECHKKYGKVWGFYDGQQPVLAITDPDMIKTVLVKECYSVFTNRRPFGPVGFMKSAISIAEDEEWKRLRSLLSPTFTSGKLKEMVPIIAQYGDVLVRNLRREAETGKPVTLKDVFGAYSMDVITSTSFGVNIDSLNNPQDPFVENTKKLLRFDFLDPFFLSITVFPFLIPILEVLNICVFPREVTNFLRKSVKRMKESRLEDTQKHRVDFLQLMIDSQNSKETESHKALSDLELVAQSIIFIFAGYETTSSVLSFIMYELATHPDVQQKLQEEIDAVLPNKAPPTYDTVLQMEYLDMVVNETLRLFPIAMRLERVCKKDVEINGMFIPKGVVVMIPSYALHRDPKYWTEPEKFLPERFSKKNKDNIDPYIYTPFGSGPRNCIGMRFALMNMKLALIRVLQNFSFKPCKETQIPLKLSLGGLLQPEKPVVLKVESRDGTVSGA
In the case of `CCCOCCC`, the Potency entry is “inactive”. The same measure, in the same setting: in the case of `CC(C)C(=O)OCC(C)(C)C(O)C(C)C` (stereo not given) it was “inactive”.

`Cc1ccc([N+](=O)[O-])cc1Cl`: the Potency entry is “inactive”.

In the case of `CCOc1ccc(NC(N)=O)cc1`, the Potency result is “inactive”. In the case of `NNS(=O)(=O)c1ccc(Oc2ccc(S(=O)(=O)NN)cc2)cc1`, the Potency result is “inactive”.

As to `CC(=O)O[C@H]1CC[C@@]2(C)C(=CC[C@@H]3[C@@H]2CC[C@]2(C)C(C(C)=O)=CC[C@@H]32)C1`, the Potency result is “inactive”. Same read-out and setting: the result for `O=c1[nH]c(=O)n([C@H]2C[C@H](O)[C@@H](CO)O2)cc1C(F)(F)F` reads “inactive”; that for `CC(=O)OC1C2(C)CCC(C2)C1(C)C` (stereo not given), “inactive”; that for `COC(C)CCO` (stereo not given), “inactive”. On to `O=C(O[C@@H](C(=O)O)[C@@H](OC(=O)c1ccccc1)C(=O)O)c1ccccc1`, for which the Potency result was “inactive”. Consider `NC(=O)Cc1cccc(C(=O)c2ccccc2)c1N`, for which the Potency entry is “inactive”. On to `O=C1CCCCCCCCCCC(=O)OCCO1`, for which the Potency was 31.7 µM (active).

Regarding `CCOC(=O)NCCC[Si](OCC)(OCC)OCC`, the Potency is 39.9 µM (active). On to `CCCNC(C)C(=O)Nc1c(C)csc1C(=O)OC` (stereo not given), for which the Potency entry was “inactive”.

With `Nc1cccc(S(=O)(=O)O)c1`, the Potency entry is “inactive”. Same read-out and setting: the result for `CCCCCCCCc1ccc(S(=O)(=O)O)cc1` reads “inactive”; that for `CC(C)C(=O)OC/C=C/c1ccccc1`, “inactive”; that for `CC(=O)Nc1ccc(C)c(Cl)c1`, 39.9 µM (active). For the molecule `CCCCCCCCCC/C=C/C#N`, the Potency entry was “inactive”. Same read-out and setting: the result for `Oc1ccccc1F` reads “inactive”; that for `Cc1onc(-c2ccccc2)c1C(=O)Cl`, “inactive”; that for `OC[C@H]1O[C@@H](O[C@H]2[C@H](O)[C@@H](O)[C@H](O)O[C@@H]2CO)[C@H](O)[C@@H](O)[C@H]1O`, “inactive”. Regarding `CC(C)O`, the Potency entry was “inactive”.
